# Reference: the supplement of paper PMC11732987, “Enantioselective OTUD7B fragment discovery through chemoproteomics screening and high-throughput optimisation” (Communications Chemistry, 2025)
# A number with no mark means an inactive call.
# Columns and labels:
# Test in all cases: log2 ratio of Biotin-Ahx-Ub-VS probe labelling (fragment/DMSO); higher = less target engagement (more negative = stronger competition), active = hit call of the paper (q ≤ 0.05, log2 ratio ≤ -1)
# Details in all cases: compound concentration: 200 uM; treatment time: 3 h
# ALG13 = biological target: T1, ALG13 (UniProt Q9NP73)
# T1 sequence (whole entry): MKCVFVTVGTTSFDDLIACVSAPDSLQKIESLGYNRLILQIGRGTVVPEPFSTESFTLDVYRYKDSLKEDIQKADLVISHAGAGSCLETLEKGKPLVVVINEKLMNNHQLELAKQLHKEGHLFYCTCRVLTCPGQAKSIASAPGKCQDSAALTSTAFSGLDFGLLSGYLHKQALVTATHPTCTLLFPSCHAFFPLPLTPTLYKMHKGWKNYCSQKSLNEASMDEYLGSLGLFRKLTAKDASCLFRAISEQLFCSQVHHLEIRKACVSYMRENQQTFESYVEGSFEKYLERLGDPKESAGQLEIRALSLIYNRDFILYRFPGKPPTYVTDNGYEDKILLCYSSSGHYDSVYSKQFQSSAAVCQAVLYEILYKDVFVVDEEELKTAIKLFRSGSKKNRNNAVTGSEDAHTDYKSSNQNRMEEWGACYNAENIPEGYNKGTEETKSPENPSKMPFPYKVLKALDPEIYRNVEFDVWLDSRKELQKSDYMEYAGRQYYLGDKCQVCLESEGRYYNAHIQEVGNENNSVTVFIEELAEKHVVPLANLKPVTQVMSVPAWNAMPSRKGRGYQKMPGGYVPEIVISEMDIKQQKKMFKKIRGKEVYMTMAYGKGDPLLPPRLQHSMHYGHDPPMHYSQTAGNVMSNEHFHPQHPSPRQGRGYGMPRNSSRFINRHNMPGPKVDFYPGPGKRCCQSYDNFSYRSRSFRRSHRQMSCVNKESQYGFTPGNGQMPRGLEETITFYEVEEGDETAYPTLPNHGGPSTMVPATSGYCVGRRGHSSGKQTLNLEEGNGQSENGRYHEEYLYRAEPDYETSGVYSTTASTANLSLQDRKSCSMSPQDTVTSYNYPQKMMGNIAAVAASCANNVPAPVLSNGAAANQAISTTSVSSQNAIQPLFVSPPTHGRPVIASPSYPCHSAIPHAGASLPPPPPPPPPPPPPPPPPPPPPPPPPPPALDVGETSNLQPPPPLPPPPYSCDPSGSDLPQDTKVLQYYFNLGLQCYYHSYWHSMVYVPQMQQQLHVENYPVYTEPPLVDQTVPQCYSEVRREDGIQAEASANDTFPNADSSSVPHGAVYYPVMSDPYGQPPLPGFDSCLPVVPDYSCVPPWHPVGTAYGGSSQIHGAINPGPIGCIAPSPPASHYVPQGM
# Outline: (§1)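 HEK293T lysate in Tris/CHAPS/IGEPAL buffer with protease inhibitors (495 µg per sample) was given fragment at 200 µM or vehicle for 3 h, in triplicate. It then received Biotin-Ahx-Ub-VS at 0.5 µM final for 1 h. Labelled DUBs were NeutrAvidin-enriched, digested with LysC and trypsin, and run by diaPASEF LC-MS/MS. Values are average log2 fragment/vehicle ratios by unpaired t-test on global-median-normalised Spectronaut quantities of proteins with ≥2 unique peptides.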
# ATXN3 = ATXN3 (UniProt P54252)
# Outline: as §1
# BAP1 = biological target: T2, BAP1 (UniProt Q92560)
# T2 sequence (whole entry): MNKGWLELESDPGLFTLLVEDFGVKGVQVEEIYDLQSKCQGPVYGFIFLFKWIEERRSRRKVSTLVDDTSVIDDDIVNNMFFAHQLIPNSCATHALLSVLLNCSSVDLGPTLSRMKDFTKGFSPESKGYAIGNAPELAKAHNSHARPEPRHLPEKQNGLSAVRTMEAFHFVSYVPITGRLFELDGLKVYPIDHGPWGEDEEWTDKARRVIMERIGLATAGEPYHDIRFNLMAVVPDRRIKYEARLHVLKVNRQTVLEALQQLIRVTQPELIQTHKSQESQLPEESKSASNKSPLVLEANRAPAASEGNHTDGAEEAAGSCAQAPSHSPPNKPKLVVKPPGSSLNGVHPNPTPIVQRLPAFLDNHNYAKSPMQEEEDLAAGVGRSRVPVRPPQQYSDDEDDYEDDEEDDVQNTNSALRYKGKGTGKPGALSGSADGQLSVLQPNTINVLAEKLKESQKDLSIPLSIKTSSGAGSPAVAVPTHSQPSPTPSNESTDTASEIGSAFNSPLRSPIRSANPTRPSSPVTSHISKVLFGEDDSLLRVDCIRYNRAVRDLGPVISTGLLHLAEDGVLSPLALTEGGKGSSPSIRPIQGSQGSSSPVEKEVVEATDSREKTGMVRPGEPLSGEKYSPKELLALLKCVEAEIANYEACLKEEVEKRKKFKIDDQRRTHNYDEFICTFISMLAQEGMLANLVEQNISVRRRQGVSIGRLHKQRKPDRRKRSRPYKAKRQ
# Outline: as §1
# EIF3F = EIF3F (UniProt O00303)
# Outline: as §1
# EIF3H = EIF3H (UniProt O15372)
# Outline: as §1
# FAM105A = biological target: T3, FAM105A (UniProt Q9NUU6)
# T3 sequence (whole entry): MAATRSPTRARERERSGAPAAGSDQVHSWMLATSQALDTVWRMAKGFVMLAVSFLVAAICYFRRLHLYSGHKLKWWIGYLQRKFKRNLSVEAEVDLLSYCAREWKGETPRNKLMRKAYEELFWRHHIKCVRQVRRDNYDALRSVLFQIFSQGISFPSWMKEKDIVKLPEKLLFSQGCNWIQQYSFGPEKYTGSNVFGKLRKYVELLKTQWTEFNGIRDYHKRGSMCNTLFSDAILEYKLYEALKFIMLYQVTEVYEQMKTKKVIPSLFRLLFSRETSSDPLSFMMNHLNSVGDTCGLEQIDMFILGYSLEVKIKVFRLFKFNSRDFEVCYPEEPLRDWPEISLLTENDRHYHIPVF
# Outline: as §1
# OTUB1 = OTUB1 (UniProt Q96FW1)
# Outline: as §1
# OTUD4 = biological target: T4, OTUD4 (UniProt Q01804)
# T4 sequence (whole entry): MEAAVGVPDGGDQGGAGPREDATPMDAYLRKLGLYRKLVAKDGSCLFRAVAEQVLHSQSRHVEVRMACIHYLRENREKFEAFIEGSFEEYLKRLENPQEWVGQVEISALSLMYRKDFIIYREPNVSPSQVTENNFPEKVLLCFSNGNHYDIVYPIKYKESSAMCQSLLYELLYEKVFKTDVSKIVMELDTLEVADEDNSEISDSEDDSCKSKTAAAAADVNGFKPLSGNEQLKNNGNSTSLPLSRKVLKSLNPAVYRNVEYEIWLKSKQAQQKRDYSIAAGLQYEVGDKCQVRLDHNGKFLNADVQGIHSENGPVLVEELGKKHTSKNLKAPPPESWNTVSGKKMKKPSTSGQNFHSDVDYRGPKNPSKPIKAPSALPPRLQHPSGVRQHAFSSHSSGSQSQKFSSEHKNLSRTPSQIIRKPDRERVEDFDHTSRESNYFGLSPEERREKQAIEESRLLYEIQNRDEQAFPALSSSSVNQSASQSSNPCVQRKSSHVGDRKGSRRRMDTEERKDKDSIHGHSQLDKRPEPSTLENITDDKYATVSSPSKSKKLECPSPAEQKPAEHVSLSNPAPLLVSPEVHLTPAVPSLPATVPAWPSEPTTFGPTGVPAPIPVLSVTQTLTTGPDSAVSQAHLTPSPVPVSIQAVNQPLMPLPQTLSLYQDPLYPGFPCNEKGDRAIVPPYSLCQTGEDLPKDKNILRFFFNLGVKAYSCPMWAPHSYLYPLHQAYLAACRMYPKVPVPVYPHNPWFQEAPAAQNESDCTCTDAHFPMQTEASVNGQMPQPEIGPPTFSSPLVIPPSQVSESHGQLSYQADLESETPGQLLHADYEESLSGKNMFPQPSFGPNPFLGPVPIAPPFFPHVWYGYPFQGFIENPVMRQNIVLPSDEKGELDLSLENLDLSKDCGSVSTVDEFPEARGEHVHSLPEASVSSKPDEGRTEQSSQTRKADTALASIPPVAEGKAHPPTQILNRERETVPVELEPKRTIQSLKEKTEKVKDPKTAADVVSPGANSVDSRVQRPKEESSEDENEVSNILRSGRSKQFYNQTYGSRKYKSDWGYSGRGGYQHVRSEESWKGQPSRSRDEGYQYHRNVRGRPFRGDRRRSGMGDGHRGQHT
# Outline: as §1
# OTUD5 = biological target: T5, OTUD5 (UniProt Q96G74)
# T5 sequence (whole entry): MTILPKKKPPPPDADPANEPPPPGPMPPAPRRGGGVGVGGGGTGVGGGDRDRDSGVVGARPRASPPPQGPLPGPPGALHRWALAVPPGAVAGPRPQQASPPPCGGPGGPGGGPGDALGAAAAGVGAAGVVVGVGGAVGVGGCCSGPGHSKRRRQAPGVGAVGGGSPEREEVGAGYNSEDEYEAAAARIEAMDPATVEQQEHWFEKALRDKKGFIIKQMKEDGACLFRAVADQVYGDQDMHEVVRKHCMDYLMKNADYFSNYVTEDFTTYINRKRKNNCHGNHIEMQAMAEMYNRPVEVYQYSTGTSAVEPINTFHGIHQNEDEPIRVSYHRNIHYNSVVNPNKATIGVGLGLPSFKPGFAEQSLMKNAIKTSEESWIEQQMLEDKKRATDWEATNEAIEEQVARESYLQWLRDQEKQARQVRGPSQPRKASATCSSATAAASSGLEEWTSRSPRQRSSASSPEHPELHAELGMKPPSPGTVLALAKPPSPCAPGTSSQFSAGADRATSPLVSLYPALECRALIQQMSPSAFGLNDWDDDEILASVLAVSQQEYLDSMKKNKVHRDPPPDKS
# Outline: as §1
# Sequence of EIF3F (O00303 whole entry): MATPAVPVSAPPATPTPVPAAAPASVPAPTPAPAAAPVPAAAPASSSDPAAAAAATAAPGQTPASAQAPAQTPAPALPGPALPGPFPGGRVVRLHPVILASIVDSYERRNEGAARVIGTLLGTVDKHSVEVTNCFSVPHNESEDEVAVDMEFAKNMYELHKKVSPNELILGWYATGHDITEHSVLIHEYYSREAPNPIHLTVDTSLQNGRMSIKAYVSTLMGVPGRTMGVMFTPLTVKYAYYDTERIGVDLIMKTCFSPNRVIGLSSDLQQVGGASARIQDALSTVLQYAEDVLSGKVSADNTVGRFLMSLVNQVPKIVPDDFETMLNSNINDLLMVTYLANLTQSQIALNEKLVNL
# Sequence of ATXN3 (P54252 whole entry): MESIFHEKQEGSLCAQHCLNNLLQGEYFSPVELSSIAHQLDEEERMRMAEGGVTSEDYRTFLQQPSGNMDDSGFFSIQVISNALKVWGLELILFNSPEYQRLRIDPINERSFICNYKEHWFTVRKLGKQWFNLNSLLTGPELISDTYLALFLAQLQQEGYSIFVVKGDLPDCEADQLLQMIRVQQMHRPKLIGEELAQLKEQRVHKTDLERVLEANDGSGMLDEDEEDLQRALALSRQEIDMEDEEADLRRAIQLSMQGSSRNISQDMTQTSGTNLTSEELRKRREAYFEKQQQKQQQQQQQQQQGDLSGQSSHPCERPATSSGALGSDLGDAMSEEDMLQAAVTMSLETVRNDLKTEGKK
# Sequence of EIF3H (O15372 whole entry): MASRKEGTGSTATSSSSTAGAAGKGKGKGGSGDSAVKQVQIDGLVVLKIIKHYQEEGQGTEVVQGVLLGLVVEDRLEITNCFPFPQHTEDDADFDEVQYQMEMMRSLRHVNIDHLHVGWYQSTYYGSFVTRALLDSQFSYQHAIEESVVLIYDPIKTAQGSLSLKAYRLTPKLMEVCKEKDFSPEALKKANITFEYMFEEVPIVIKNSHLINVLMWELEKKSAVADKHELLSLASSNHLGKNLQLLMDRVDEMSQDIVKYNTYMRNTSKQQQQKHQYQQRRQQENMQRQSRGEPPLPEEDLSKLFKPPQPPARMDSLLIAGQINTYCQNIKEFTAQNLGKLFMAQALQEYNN
# Sequence of OTUB1 (Q96FW1 whole entry): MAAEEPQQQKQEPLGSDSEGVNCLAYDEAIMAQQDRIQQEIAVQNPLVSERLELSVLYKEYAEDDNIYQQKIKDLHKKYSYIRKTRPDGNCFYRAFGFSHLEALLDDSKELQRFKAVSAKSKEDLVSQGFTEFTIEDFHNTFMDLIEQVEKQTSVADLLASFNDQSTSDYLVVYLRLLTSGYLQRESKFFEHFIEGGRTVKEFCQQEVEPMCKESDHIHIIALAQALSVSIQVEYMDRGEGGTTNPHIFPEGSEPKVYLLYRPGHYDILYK
smiles,measurement,setting,value
CC(NC(=O)CCl)c1noc(Cc2ccccc2)n1 (centres undefined),log2 ratio of Biotin-Ahx-Ub-VS probe labelling,ALG13,0.107
same,log2 ratio of Biotin-Ahx-Ub-VS probe labelling,ATXN3,-0.275
same,log2 ratio of Biotin-Ahx-Ub-VS probe labelling,BAP1,-2.73 (active)
same,log2 ratio of Biotin-Ahx-Ub-VS probe labelling,EIF3F,-0.25
same,log2 ratio of Biotin-Ahx-Ub-VS probe labelling,EIF3H,-0.398
same,log2 ratio of Biotin-Ahx-Ub-VS probe labelling,FAM105A,-0.027
same,log2 ratio of Biotin-Ahx-Ub-VS probe labelling,OTUB1,0.0412
same,log2 ratio of Biotin-Ahx-Ub-VS probe labelling,OTUD4,-0.692
same,log2 ratio of Biotin-Ahx-Ub-VS probe labelling,OTUD5,-0.271
